Laboratory results as given in PubChem BioAssay AID2061321 (National Center for Advancing Translational Sciences (NCATS), 2025).
Records with an inconclusive call do not appear. The source made the active and inactive calls. The call rests on the fitted dose curve; in most records, active means well fitted inhibition curve with a large enough effect; inconclusive means small, poorly fitted or top-dose-only effect; inactive means flat fitted curve, though single readings scatter. Non-standard residues stand in square brackets, D forms with d. Residues, ends and D or L forms follow the SMILES beside them. Dolaproine = CO[C@@H]([C@@H]1CCCN1)[C@@H](C)C(=O)O; Dil = CC[C@H](C)[C@H](NC)[C@@H](CC(=O)O)OC; NMeV = CN[C@H](C(=O)O)C(C)C

Test: Identification of antibody-drug conjugate (ADC) payloads which are substrates of ATP-binding cassette drug efflux transporters: ABCG2-H460 cell line
Conditions: H460 MX20 (ABCG2) viability, CellTiter-Glo, 48 h
From the text: Antibody-drug conjugates (ADCs) feature an antibody recognizing a specific protein joined to a potent toxic payload. Numerous antibody-drug conjugates have received FDA approval; however, clinical resistance arises. Resistance mechanisms include decreased expression or mutation of the antibody target, impaired payload release, or increased expression of ATP-binding cassette (ABC) efflux transporters associated with multidrug resistance. We therefore sought to characterize the interaction of ABC multidrug transporters with ADC payloads. We performed a high-throughput screen with 27 common ADC payloads using cells lines expressing ABC transporters P-glycoprotein (P-gp, encoded by ABCB1) or ABCG2 (encoded by ABCG2). Confirmatory assays were also performed using cells transfected to express P-gp, ABCG2, or MRP1 (encoded by ABCC1). Several commonly used ADC payloads were substrates of P-gp, including calicheamicin gamma1, monomethyl auristatin E, DM1, and DM4. All the pyrrolobenzodiazepines tested - SJG136, SGD-1882, SG2057, and SG3199 - were substrates of P-gp, ABCG2, and MRP1. […] These findings highlight the risk of transporter-mediated resistance with certain ADC payloads and underscore the importance of selecting payloads that evade ABC transporter recognition in future ADC development.
HEK-293 cells were transfected with empty vector (pcDNA) or vector containing the human ABCB1 (MDR-19), ABCG2 (R-5), or ABCC1 gene (MRP1) and were maintained in EMEM with 2 mg/mL G418 added to maintain transporter expression. The HeLa derivative KB-3-1 and the P-gp overexpressing KB-8-5-11 subline were maintained in DMEM; KB-8-5-11 additionally received 100 ng/mL colchicine. H460 parental cells were obtained from the Division of Cancer Treatment and Diagnosis Tumor Repository, National Cancer Institute at Frederick, MD and were cultured in RPMI. The ABCG2 expressing subline H460 MX20 was generated by selecting H460 cells in 20 nM mitoxantrone. Media in all cases was supplemented with 10% FBS and 1% penicillin-streptomycin. We explored 27 common ADC payloads, in two orthogonal, paired cell line sets-a drug selected and transfected set for each transporter--to identify substrates of the ABC transporters P-gp and ABCG2. Compounds were sourced from Levena Biopharma (San Diego, CA), Selleck Chem (Houston, TX), ChemieTek (Indianapolis, IN), or Microsource Discovery Systems (Gaylordsville, CT). Screening was performed as previously described. Briefly, cells were plated at a density of 500 cells/well in 1536 well plates with compounds added using a 1536-head pin tool (Kalypsys, San Diego CA). Cells were incubated with cytotoxic drugs and processed with CellTiter Glo reagent (Promega, Madison, WI) to determine viability after 48 hours. P-gp substrates were identified by comparing compound activity between paired sets of low-expressing (sensitive) and over-expressing (resistant) cell lines.

| SMILES | Potency |
| --- | --- |
| CCc1c2c(nc3ccc(O)cc13)-c1cc3c(c(=O)n1C2)COC(=O)[C@]3(O)CC | 11.9 nM (active) |
| COc1cc2cc(c1Cl)N(C)C(=O)C[C@H](O)[C@]1(C)O[C@H]1[C@H](C)C1C[C@@](O)(NC(=O)O1)[C@H](OC)/C=C/C=C(\C)C2 | 4750 nM (active) |
| COC(=O)c1cc2c3c(cc(O)c2[nH]1)N(C(=O)c1cc2cc(OC)c(OC)c(OC)c2[nH]1)CC3CCl (stereo unspecified) | 0.4 nM (active) |
| COc1cccc2c1C(=O)c1c(O)c3c(c(O)c1C2=O)C[C@@](O)(C(=O)CO)C[C@@H]3O[C@H]1C[C@H]2[C@H](O[C@@H]3[C@@H](OC)OCCN32)[C@H](C)O1 | 0.0598 nM (active) |
| COc1cccc2c1C(=O)c1c(O)c3c(c(O)c1C2=O)C[C@@](O)(C(=O)CO)C[C@@H]3O[C@H]1C[C@H](N)[C@H](O)[C@H](C)O1 | 377 nM (active) |
| CCN[C@H]1CO[C@@H](O[C@H]2[C@H](O[C@H]3C#C/C=C\C#C[C@]4(O)CC(=O)C(NC(=O)OC)=C3/C4=C\CSSSC)O[C@H](C)[C@@H](NO[C@H]3C[C@H](O)[C@H](SC(=O)c4c(C)c(I)c(O[C@@H]5O[C@@H](C)[C@H](O)[C@@H](OC)[C@H]5O)c(OC)c4OC)[C@@H](C)O3)[C@@H]2O)C[C@@H]1OC | 1.1 nM (active) |
| CC[C@]1(O)CC2CN(CCc3c([nH]c4ccccc34)[C@@](C(=O)OC)(c3cc4c(cc3OC)N(C)[C@H]3[C@@](O)(C(=O)OC)[C@H](OC(C)=O)[C@]5(CC)C=CCN6CC[C@]43[C@@H]65)C2)C1 (stereo partly specified) | 533 nM (active) |
| CCN(C(C)=O)[C@H]1CO[C@@H](O[C@H]2[C@H](O[C@H]3C#C/C=C\C#C[C@]4(O)CC(=O)C(NC(=O)OC)=C3/C4=C\CSSSC)O[C@H](C)[C@@H](NO[C@H]3C[C@H](O)[C@H](SC(=O)c4c(C)c(I)c(O[C@@H]5O[C@@H](C)[C@H](O)[C@@H](OC)[C@H]5O)c(OC)c4OC)[C@@H](C)O3)[C@@H]2O)C[C@@H]1OC | 7.5 nM (active) |
| CC[C@H](C)[C@@H]([C@@H](CC(=O)N1CCC[C@H]1[C@H](OC)[C@@H](C)C(=O)N[C@@H](Cc1ccccc1)C(=O)O)OC)N(C)C(=O)[C@@H](NC(=O)[C@@H](NC)C(C)C)C(C)C (H-[NMeV]V[Dil][Dolaproine]F-OH) | 5330 nM (active) |
| CC(C)(C)OC(=O)Nc1ccc2[nH]c(C(=O)N3C[C@@H](CCl)c4c3cc(O)c3ccccc43)cc2c1 | 2.1 nM (active) |
| CN(C)CCOc1ccc2[nH]c(C(=O)N3C[C@@H](CCl)c4c3cc(O)c3ccccc43)cc2c1 | 0.2 nM (active) |
